Measured values from the supplement of paper PMC10849652.
The full data set covers some 7,900 targets. This sample favours those with a hit. About 0.6% of all pairs of compound and target were hits. Values without a mark were called inactive.

Tests used:
Experiment in all cases: log2 fold change, soluble protein after heating vs DMSO (PISA); higher = thermal stabilisation; K562 cells, 10 uM, 30 min; active = over 0.2 and 3.5 SD of the protein, either way, in both replicates (recomputed)
erlotinib = compound: C#Cc1cccc(Nc2ncnc3cc(OCCOC)c(OCCOC)cc23)c1 [erlotinib]
Summary of the method: (§1)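 K562 cells at 2×10^6 cells/mL were given 10 μM compound for 30 min. Aliquots then went through 3 min of heating across 48°C-58°C, were pooled, and were extracted in PBS with 0.5% NP-40 at 4°C, and the supernatant after 21,000xg for 90 min was quantified by TMTpro 16plex LC-MS/MS with channel sums equalised. Thermal stability relative to control samples, from duplicates, is given as log2 fold change.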

[1] = compound: C/C(=N\NC(=O)C1=CC(=CC=C1)S(=O)(=O)N2CCOCC2)/C3=C(C=CC(=C3)Cl)O
Summary of the method: as §1

[2] = compound: C1=CC(=C(C=C1Cl)C2=NC3=NC=CN=C3C(=N2)NC4=CC=NC=C4)F
Summary of the method: as §1

[3] = compound: C1=CC(=CC=C1C2=NC3=C(N2)C=C(C=C3)C(=O)N)OC4=CC=C(C=C4)Cl
Summary of the method: as §1

[4] = compound: C1=CC2=C(C=CC(=C2)/C=C\3/C(=O)NC(=NCC4=CC=CS4)S3)N=C1
Summary of the method: as §1

[5] = compound: C1=CC2=NC=CN=C2C=C1/C=C/3\C(=O)NC(=O)S3
Summary of the method: as §1

[6] = compound: C1=CC=C(C=C1)C2=NC(=C(N2)C3=CC=NC=C3)C4=CC(=C(C=C4)Cl)O
Summary of the method: as §1

[7] = compound: C1=CC=C2C(=C1)C3=NNC4=CC=CC(=C43)C2=O
Summary of the method: as §1

[8] = compound: C1CCN(C1)C(=O)NC2=CC=CC(=C2)NC3=NC=C(C(=N3)NCCC4=CN=CN4)Br
Summary of the method: as §1

[9] = compound: C1CN(CCC1(CC2=CC=C(C=C2)Cl)N)C3=NC=NC4=C3C=CN4
Summary of the method: as §1

IRAK-1-4 Inhibitor I = compound: C1COCCN1CCN2C3=CC=CC=C3N=C2NC(=O)C4=CC(=CC=C4)[N+](=O)[O-] [IRAK-1-4 Inhibitor I]
Summary of the method: as §1

ibrutinib = compound: C=CC(=O)N1CCC[C@@H](n2nc(-c3ccc(Oc4ccccc4)cc3)c3c(N)ncnc32)C1 [ibrutinib]
Summary of the method: as §1

[10] = compound: CC(=O)c1cnc2ccc(-c3cc(Cl)c(O)c(Cl)c3)nc2c1N[C@H]1CC[C@H](CN(C)C)CC1
Summary of the method: as §1

ralimetinib = compound: CC(C)(C)Cn1c(N)nc2ccc(-c3[nH]c(C(C)(C)C)nc3-c3ccc(F)cc3)nc21 [ralimetinib]
Summary of the method: as §1

[11] = compound: CC(C)(O)CC(=O)NCCn1ccc2ncnc(Nc3ccc(Oc4cccc(C(F)(F)F)c4)c(Cl)c3)c21
Summary of the method: as §1

[12] = compound: CC(C)C1=C2N=C(C=C(N2N=C1)NCC3=CC=CC=C3)NCCCCCCN
Summary of the method: as §1

[13] = compound: CC(C)C[C@@H](C=O)NC(=O)[C@H](CC(C)C)NC(=O)[C@H](CC(C)C)NC(=O)OCc1ccccc1
Summary of the method: as §1

pinometostat = compound: CC(C)N(C[C@H]1O[C@@H](n2cnc3c(N)ncnc32)[C@H](O)[C@@H]1O)[C@H]1C[C@@H](CCc2nc3cc(C(C)(C)C)ccc3[nH]2)C1 [pinometostat]
Summary of the method: as §1

[14] = compound: CC1=C(C(CC(=O)N1)C2=CC=C(C=C2)C(F)(F)F)C(=O)NC3=C(C=C4C(=C3)C=NN4)F
Summary of the method: as §1

[15] = compound: CC1=C(C2=C(C=C1)C(=O)C3=CC=CC=C3N2CCCN)C
Summary of the method: as §1

Chain of UniProt Q96T51 (Q96T51 whole entry, looked up): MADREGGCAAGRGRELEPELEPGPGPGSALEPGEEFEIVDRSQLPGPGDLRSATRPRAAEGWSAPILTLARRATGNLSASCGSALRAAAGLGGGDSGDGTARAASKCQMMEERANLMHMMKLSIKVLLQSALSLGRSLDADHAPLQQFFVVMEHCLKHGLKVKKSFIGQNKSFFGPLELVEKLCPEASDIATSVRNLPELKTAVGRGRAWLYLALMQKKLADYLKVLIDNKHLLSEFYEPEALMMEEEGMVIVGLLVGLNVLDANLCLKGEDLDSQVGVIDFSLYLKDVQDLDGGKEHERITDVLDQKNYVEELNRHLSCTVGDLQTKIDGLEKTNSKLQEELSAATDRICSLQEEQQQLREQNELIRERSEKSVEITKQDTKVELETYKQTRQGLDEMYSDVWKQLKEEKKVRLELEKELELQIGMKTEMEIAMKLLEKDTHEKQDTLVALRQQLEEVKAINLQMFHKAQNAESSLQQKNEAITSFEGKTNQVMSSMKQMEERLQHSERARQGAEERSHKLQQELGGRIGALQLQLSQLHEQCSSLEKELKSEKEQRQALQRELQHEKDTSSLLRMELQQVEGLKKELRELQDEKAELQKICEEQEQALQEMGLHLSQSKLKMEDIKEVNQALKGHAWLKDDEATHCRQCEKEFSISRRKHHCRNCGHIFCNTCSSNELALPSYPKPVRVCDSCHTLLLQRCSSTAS
Chain of UniProt O43665 (O43665 whole entry, looked up): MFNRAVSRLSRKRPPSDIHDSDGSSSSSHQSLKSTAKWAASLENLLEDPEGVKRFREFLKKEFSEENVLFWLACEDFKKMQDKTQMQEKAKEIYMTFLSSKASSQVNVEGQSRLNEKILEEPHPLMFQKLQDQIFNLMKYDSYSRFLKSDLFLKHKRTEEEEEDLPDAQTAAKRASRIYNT
Chain of UniProt O94885 (O94885 whole entry, looked up): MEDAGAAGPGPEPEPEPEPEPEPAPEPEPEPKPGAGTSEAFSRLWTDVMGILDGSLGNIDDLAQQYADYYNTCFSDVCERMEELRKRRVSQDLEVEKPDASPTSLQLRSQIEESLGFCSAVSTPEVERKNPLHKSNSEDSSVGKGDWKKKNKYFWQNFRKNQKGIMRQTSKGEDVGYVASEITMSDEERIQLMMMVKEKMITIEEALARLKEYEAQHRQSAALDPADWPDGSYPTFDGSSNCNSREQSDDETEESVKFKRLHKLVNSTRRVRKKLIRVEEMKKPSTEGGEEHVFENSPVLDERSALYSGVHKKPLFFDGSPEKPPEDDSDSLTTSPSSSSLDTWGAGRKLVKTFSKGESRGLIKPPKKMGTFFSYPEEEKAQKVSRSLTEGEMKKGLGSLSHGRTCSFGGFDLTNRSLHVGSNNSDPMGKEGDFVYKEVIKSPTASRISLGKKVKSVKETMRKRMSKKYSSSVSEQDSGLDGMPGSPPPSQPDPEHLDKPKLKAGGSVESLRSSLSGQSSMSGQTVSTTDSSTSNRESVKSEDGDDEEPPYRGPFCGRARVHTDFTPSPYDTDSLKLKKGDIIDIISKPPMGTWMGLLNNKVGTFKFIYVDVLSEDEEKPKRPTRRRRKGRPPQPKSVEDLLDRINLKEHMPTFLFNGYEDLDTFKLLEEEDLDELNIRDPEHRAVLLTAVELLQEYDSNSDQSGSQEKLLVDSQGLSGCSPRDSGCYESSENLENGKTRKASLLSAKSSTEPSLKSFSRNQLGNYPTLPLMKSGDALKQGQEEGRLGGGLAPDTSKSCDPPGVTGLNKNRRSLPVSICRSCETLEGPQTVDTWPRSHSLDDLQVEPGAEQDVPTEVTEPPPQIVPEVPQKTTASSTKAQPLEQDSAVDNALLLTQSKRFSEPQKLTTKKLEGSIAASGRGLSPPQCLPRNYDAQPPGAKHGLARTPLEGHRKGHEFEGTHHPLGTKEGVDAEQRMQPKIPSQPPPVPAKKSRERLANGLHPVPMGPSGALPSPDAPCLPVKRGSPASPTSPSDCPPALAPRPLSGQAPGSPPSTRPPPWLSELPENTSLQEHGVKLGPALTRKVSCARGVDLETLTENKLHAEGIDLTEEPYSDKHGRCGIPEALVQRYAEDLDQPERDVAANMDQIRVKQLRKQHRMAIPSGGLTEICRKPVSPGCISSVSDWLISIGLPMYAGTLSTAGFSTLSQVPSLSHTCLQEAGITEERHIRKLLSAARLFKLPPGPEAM
Chain of UniProt O00584 (O00584 whole entry, looked up): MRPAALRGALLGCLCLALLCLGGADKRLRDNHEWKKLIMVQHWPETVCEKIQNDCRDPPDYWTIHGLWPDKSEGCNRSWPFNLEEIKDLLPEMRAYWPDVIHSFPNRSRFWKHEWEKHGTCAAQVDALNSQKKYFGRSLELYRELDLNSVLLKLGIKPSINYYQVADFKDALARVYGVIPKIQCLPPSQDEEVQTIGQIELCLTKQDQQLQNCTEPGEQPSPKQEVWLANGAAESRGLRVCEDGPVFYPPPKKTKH
Chain of UniProt P05543 (P05543 whole entry, looked up): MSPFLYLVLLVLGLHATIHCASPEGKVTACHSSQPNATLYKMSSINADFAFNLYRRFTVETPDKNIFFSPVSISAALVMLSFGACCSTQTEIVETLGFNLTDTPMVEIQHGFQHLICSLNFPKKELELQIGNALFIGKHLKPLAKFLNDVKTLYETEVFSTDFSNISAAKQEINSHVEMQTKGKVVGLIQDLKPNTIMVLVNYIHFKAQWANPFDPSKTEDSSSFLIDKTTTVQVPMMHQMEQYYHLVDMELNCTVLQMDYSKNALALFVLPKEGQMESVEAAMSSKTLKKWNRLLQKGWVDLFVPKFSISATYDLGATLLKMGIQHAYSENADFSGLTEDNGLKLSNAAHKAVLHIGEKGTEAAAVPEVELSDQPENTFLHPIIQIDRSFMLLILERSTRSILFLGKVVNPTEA
Chain of UniProt O75116 (O75116 whole entry, looked up): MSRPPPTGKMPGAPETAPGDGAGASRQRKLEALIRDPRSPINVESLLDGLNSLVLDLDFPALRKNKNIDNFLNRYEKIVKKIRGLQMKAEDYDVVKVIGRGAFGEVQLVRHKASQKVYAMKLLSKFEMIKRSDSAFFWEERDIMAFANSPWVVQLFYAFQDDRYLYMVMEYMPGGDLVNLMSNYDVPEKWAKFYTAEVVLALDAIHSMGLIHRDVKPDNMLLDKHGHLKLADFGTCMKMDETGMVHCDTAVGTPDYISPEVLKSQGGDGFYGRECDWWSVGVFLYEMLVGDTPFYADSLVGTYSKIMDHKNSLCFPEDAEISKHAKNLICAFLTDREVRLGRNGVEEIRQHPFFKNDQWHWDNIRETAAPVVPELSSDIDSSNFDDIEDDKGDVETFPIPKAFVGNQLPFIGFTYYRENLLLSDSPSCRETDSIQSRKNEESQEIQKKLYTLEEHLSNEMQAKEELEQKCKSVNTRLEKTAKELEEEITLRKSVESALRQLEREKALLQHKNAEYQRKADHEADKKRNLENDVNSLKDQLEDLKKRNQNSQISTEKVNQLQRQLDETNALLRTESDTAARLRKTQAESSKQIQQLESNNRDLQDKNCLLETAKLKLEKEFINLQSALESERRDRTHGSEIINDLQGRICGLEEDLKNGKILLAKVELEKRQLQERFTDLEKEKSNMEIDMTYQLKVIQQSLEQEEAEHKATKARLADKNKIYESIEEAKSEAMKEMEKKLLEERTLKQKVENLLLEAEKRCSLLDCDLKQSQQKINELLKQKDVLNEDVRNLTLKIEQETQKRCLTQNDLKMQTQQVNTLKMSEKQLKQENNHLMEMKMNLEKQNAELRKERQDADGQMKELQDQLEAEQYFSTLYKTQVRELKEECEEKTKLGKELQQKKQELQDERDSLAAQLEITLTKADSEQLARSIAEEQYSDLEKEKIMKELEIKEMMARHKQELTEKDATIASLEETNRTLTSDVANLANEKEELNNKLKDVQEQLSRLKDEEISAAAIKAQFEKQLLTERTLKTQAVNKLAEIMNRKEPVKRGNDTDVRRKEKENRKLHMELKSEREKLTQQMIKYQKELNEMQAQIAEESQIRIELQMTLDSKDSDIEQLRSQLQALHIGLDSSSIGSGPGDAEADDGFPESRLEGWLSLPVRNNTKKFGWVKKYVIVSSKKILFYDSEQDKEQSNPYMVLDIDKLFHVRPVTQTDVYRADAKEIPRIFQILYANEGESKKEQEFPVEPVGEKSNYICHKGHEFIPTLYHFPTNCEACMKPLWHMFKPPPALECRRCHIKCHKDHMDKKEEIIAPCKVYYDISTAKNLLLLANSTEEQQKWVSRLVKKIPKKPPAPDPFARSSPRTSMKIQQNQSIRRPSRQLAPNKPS
Chain of UniProt Q86TU7 (Q86TU7 whole entry, looked up): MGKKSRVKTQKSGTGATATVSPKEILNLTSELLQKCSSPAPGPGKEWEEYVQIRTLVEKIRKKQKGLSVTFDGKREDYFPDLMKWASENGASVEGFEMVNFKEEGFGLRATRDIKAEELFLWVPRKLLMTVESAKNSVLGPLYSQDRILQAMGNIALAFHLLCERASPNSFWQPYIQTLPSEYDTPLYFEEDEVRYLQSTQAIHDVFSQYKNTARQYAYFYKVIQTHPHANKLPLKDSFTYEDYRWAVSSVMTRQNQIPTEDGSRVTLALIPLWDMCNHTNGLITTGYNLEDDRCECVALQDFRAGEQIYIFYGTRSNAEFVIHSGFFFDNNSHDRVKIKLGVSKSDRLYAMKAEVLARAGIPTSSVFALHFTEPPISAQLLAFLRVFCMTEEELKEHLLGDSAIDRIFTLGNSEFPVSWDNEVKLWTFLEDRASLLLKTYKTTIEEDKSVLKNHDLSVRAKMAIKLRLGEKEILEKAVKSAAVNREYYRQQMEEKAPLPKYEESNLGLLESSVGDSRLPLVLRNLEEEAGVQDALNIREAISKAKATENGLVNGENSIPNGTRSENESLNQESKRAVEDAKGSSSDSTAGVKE
Chain of UniProt P63208 (P63208 whole entry, looked up): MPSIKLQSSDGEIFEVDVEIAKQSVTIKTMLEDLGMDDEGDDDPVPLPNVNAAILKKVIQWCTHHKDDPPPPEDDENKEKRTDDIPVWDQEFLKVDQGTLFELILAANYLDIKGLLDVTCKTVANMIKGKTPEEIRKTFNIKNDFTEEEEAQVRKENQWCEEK

| Target | log2 fold change (erlotinib) | log2 fold change [1] | log2 fold change [2] | log2 fold change [3] | log2 fold change [4] | log2 fold change [5] | log2 fold change [6] | log2 fold change [7] | log2 fold change [8] | log2 fold change [9] | log2 fold change (IRAK-1-4 Inhibitor I) | log2 fold change (ibrutinib) | log2 fold change [10] | log2 fold change (ralimetinib) | log2 fold change [11] | log2 fold change [12] | log2 fold change [13] | log2 fold change (pinometostat) | log2 fold change [14] | log2 fold change [15] |
| --- | --- | --- | --- | --- | --- | --- | --- | --- | --- | --- | --- | --- | --- | --- | --- | --- | --- | --- | --- | --- |
| RAC3 (UniProt P60763) | 0.05 | -0.016 | 0.029 | -0.042 | 0.009 | 0.02 | -0.009 | -0.09 | -0.007 | 0.005 | 0.115 | 0.022 | 0.104 | -0.008 | 0.032 | 0.082 | -0.009 | -0.081 | 0.003 | 0.102 |
| RTN4IP1 (UniProt Q8WWV3) | 0.016 | 0 | 0.041 | 0.066 | 0.048 | -0.08 | 0.014 | 0.027 | -0.064 | 0.074 | -0.036 | 0.214 | -0.326 | 0.034 | -0.046 | 0.063 | -0.009 | 0.02 | -0.039 | 0.14 |
| RAC1 (UniProt P63000) | -0.066 | -0.062 | -0.003 | 0.053 | -0.194 | 0.015 | 0.048 | -0.05 | 0.017 | 0.005 | -0.053 | 0.036 | 0.038 | -0.01 | 0.27 | 0.051 | -0.026 | -0.127 | -0.093 | -0.002 |
| RNF220 (UniProt Q5VTB9) | 0.017 | 0.034 | 0.017 | 0.011 | 0.034 | 0.03 | 0.026 | 0.011 | -0.008 | -0.022 | 0.017 | -0.032 | -0.02 | -0.045 | 0.021 | -0.011 | -0.046 | -0.076 | -0.023 | 0.004 |
| SASH1 (UniProt O94885) | -0.013 | 0.12 | 0.145 | -0.01 | -0.104 | -0.009 | 0.005 | 0.107 | -0.041 | -0.079 | 0.145 | -0.069 | -0.097 | -0.138 | 0.002 | -0.25 | 0.152 | 0.081 | -0.077 | 0.07 |
| RGS10 (UniProt O43665) | -0.044 | 0.048 | 0.076 | 0.009 | -0.03 | 0.002 | 0.073 | -0.015 | -0.069 | 0.036 | 0.046 | 0.047 | -0.024 | 0.026 | -0.025 | -0.057 | -0.004 | 0.087 | -0.008 | 0.015 |
| RABGGTA (UniProt Q92696) | 0.068 | 0.018 | 0.065 | 0.001 | 0.063 | 0.025 | 0.036 | 0.043 | 0.005 | 0.122 | 0.064 | -0.021 | -0.02 | -0.038 | -0.021 | 0.049 | -0.041 | -0.027 | 0 | 0.046 |
| SETD3 (UniProt Q86TU7) | 0.01 | -0.007 | 0.04 | 0.009 | 0.06 | 0.002 | 0.031 | 0.004 | -0.015 | 0.044 | -0.007 | 0.011 | -0.018 | -0.041 | -0.013 | 0.027 | -0.022 | 0.002 | -0.03 | 0.05 |
| RNASET2 (UniProt O00584) | 0.027 | -0.007 | -0.006 | 0.002 | 0.012 | -0.014 | -0.001 | -0.027 | 0.034 | 0.052 | 0.028 | 0.042 | 0 | -0.082 | 0.029 | -0.206 | -0.004 | -0.014 | 0.045 | -0.061 |
| RPS21 (UniProt P63220) | -0.045 | -0.062 | -0.071 | 0.017 | -0.056 | 0.079 | -0.066 | -0.027 | 0.033 | 0.017 | -0.004 | -0.035 | 0.055 | -0.014 | 0.069 | 0.056 | 0.075 | -0.022 | 0.014 | -0.02 |
| SERPINA7 (UniProt P05543) | -0.118 | -0.1 | -0.024 | 0.091 | 0.15 | -0.111 | -0.004 | -0.072 | 0.164 | 0.272 | 0.095 | 0.229 | 0.227 | -0.062 | 0.314 | 0.066 | 0.043 | 0 | 0.077 | -0.245 |
| SCG3 (UniProt Q8WXD2) | -0.076 | 0.141 | 0.023 | 0.088 | 0.09 | -0.015 | 0.103 | -0.094 | -0.05 | 0.036 | -0.003 | 0.035 | -0.107 | 0.061 | 0.039 | 0.203 | 0.038 | -0.139 | 0.05 | -0.359 |
| ROCK2 (UniProt O75116) | 0.05 | 0.02 | 0.031 | 0.003 | 0.158 | 0.126 | -0.009 | -0.071 | 0.036 | 0.099 | -0.037 | -0.052 | -0.137 | 0.032 | -0.049 | -0.138 | 0.034 | 0.021 | 0.29 (active) | 0 |
| SKP1 (UniProt P63208) | -0.003 | -0.036 | 0.05 | -0.011 | -0.048 | 0.045 | 0.047 | 0.009 | -0.006 | 0.03 | 0.069 | 0.054 | 0.03 | -0.02 | -0.045 | 0.068 | -0.069 | -0.08 | 0.042 | -0.049 |
| ROR2 (UniProt Q01974) | -0.045 | 0.058 | 0.01 | 0.023 | 0.02 | 0.011 | 0.076 | -0.024 | -0.041 | -0.001 | -0.003 | -0.014 | -0.72 (active) | 0.045 | -0.058 | -0.018 | -0.001 | 0.045 | -0.059 | 0.115 |
| RUFY1 (UniProt Q96T51) | 0.01 | 0.094 | -0.046 | -0.018 | 0.022 | 0.034 | -0.027 | 0 | 0.031 | -0.084 | -0.019 | -0.002 | 0.101 | 0.034 | -0.092 | -0.182 | 0.011 | 0.083 | -0.003 | -0.014 |
